Screening data: PubChem, National Center for Advancing Translational Sciences (NCATS)
HttQ103 aggreg = qHTS Multiplex Assay to Identify Dual Action Probes in a Cell Model of Huntington: Aggregate Formation (GFP); PC12 HttQ103-GFP aggregates, Acumen cytometry, 40 h; Potency, µM (series often up to 46.1 µM), for inactives: at the highest dose activity change, negative = inhibition, hits mostly inhibitors; 220,000 compounds, 1.1% hits; active = well fitted curve in the direction sought with a large enough effect; inconclusive = small, poorly fitted or top-dose-only effect, or another doubt; inactive = no such curve, though single readings can be large; an effect the other way counts as inactive or inconclusive; also: % is scaled to controls: 0 for no effect and ±100 for the full control effect; nearly all actives have a fitted effect of over 60% in size
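Ecdysone-promoter PC12 model expressing HTT exon 1 Q103 fused to GFP, induced by tebufenozide at 100 nM final. Compounds titrated; aggregates sized 1–25 µm scored on a 488 nm laser cytometer.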
ALDH1A1 block = qHTS Assay for Inhibitors of Aldehyde Dehydrogenase 1 (ALDH1A1); Potency, µM (series often up to 75.3 µM), inactives show at the highest dose activity, negative = inhibition, hits mostly inhibitors; 220,000 compounds, 7.3% hits; Aldehyde dehydrogenase 1A1 (Homo sapiens), P00352; Purified ALDH1A1, NADH fluorescence, propionaldehyde substrate; AID 1030, 2008;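 also: plate controls were no enzyme wells and a reference inhibitor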
Target sequence (P00352 whole entry, looked up): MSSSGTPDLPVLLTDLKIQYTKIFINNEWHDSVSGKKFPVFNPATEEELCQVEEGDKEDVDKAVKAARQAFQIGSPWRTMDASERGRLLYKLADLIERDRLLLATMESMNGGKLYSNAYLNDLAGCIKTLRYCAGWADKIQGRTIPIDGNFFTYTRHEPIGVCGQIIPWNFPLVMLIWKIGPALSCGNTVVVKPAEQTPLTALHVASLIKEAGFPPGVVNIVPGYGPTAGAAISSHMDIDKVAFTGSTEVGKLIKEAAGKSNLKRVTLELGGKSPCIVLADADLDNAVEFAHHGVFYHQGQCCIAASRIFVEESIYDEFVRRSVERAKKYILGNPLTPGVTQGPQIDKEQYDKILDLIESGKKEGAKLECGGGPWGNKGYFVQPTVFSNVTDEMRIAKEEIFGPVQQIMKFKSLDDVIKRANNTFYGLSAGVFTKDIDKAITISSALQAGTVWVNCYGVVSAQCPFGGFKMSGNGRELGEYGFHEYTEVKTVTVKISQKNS
HPGD block = qHTS Assay for Inhibitors of HPGD (15-Hydroxyprostaglandin Dehydrogenase); Potency, µM, for the others: top-dose activity change, negative = inhibition, hits mostly inhibitors; purified HPGD, NADH fluorescence kinetic, PGE2 substrate; 150,000 compounds, 4.3% hits; AID 894, 2007; 15-hydroxyprostaglandin dehydrogenase [NAD(+)] (Homo sapiens), P15428; also: % is scaled to controls: 0 for no effect and ±100 for the full control effect
Target sequence (P15428 whole entry, looked up): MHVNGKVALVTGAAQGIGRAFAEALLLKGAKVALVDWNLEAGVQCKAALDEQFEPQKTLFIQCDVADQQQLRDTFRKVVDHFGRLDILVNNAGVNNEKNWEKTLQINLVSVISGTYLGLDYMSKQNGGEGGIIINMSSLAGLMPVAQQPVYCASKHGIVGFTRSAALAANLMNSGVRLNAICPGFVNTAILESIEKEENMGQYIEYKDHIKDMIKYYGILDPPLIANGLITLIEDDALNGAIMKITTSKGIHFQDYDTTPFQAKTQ
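NADH formation kinetics: reaction with 30 uM PGE2 and 1 mM NAD+ (final), 20 nM enzyme, Tris-HCl pH 8 with Tween 20, after 15 min compound preincubation at room temperature. Fluorescence change, last versus first of five reads.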
HTT ATP protect = qHTS Multiplex Assay to Identify Dual Action Probes in a Cell Model of Huntington: Cytoprotection (ATP); AID 1471, 2008; PC12 HTT-Q103 induced, cytoprotection, ATP luminescence, 40 h; 230,000 compounds, 0.14% hits; Potency, µM (top dose mostly 56.4 µM), for inactives: cytoprotection (ATP increase), usual class: activators; active = well fitted curve in the direction sought with a large enough effect; inconclusive = small, poorly fitted or top-dose-only effect, or another doubt; inactive = no such curve, though single readings can be large; an effect the other way counts as inactive or inconclusive; also: % of control where 0% means no effect; nearly all actives have a fitted effect of over 45% in size
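Cells were plated at 1500 per well in phenol red-free DMEM with 5% equine and 5% calf serum. Tebufenozide (100 nM final) and compounds were added, then ATPlite reagent, and luminescence was read.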
Lamin A splicing = qHTS Assay for Modulators of Lamin A Splicing; HeLa LMNA splicing GFP/RFP minigene ratio, 48 h; Potency, µM (doses to about 46.1 µM), without a hit: top-dose ratio change, negative = inhibition, actives largely listed as inhibitors; 200,000 compounds, 0.01% hits; active = well fitted inhibition curve with a large enough effect in the signal ratio, with a control signal flat, not every such curve was filed as active; inconclusive = small, poorly fitted or top-dose-only effect, or effect the other way, or a change in a side signal; the % refers to the signal ratio; also: % is scaled to controls: 0 for no effect and ±100 for the full control effect
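Read-out is the ratio of GFP to DsRed2 object intensity, acquired by 488 nm laser-scanning cytometry on HeLa lamin A-EGFP minigene reporter cells. Compound incubation 48 hrs at 37 °C in Opti-MEM with 2% FBS; DMSO 0.5% final.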
Starred values were filed as active, the others as inactive; ? = inconclusive; . = no result shown; [ ] = another dose, or the depositor's remark. An excerpt weighted towards active compounds, which were near 8.8% of everything screened. Unless noted, calls follow the shape of the dose curve; as a rule, active = well fitted inhibition curve with a large enough effect (not every such curve was filed as active); inconclusive = small, poorly fitted or top-dose-only effect, or another doubt; inactive = no such curve, though single readings can be large or run the other way. Potency is read from the fitted curve at half-maximal effect.

SMILES	HttQ103 aggreg	ALDH1A1 block	HPGD block	HTT ATP protect	Lamin A splicing
N#Cc1ccc(CSc2nnc(Cc3cccs3)n2Cc2ccco2)cc1	17.7%	11.2µM*	-20.1%	0.3%	-2.0%
COc1ccc(C(=O)CCN(C)C)c2ccccc12	.	0.0282µM*	-28.6%	-10.2%[10 µM]	.
N/C(=N\NC(=O)c1cccs1)c1cc2cc(Cl)ccc2oc1=O	-6.7%[9.22 µM]	.	.	-5.0%[10 µM]	.
CCSc1ncc(CO)c(N)n1	-4.8%[9.22 µM]	9.5%	.	13.6%[10 µM]	.
Cc1ccc(S(=O)(=O)N(C)C)cc1NC(=O)C1CCCCC1	1.5%[9.22 µM]	-5.4%	.	11.3%[10 µM]	-9.6%[46 µM]
O=C(Cn1cncn1)N/N=C/c1cc([N+](=O)[O-])ccc1O	9.0%[9.22 µM]	.	.	26.3%[10 µM]	.
FC(F)(F)C(Cl)Br (configuration not stated)	15.8%	?	-29.5%	-5.3%	-10.9%
CN(C(=O)c1cnc(N2CCN(c3ncccn3)CC2)c2ccccc12)c1ccc(Cl)cc1	-4.8%	8.8%	22.4µM*	-31.9%	?
CC(C)(C)c1ccc(OCC(=O)NCc2ccco2)c(Br)c1	24.0%	17.8µM*	-27.5%	-10.2%	2.5%
c1ccc2c(N3CCNCC3)nc(-c3ccoc3)nc2c1	.	-3.0%	-6.7%	8.3%	?
Cn1cnnc1SC(C(=O)c1ccccc1)c1ccccc1 (configuration not stated)	14.5%	?	-25.3%	2.8%[10 µM]	-14.7%
CC(C)(c1cc(Br)c(OCC(Br)CBr)c(Br)c1)c1cc(Br)c(OCC(Br)CBr)c(Br)c1 (configuration not stated)	.	?	-5.3%	-9.3%	.
O=C(CSc1nnnn1C1CCCC1)c1ccc2c(c1)OCCO2	17.1%	3.16µM*	-19.4%	26.2%[10 µM]	1.4%
CCC(=O)CC(NC(=O)OC)c1ccccc1 (configuration not stated)	.	1.2%[13.5 µM]	.	8.7%[10 µM]	.
O=C(C1=C(O)C(=O)N(c2ncccn2)C1c1cccc(Cl)c1)c1ccco1 (configuration not stated)	-23.3%	17.8µM*	-13.1%	13.2%	16.9%
Cc1csc(NC(=O)c2cc(C)oc2C)n1	1.5%	-2.0%	17.8µM*	-17.8%	10.3%
O=C(COc1ccc(Cl)cc1Cl)N1CCCN(C(=O)COc2ccc(Cl)cc2Cl)CC1	-7.0%	7.9%	-0.5%	-0.2%[10 µM]	1.7%
COc1ccccc1-n1cc(CN2CCCC(CO)(Cc3cccc(Cl)c3)C2)cn1 (configuration not stated)	12.9%[9.22 µM]	8.2%	.	-5.6%[10 µM]	?
O=C1[C@@H]2[C@H]3[C@H](O)[C@H](O)C/C(=N/OCc4ccccc4)[C@@H]3CC[C@H]2C(=O)N1c1ccc(F)cc1F	.	-1.4%[13.5 µM]	.	1.8%[10 µM]	.
O=C(NCc1ccc2c(c1)CCN2C(=O)c1ccncc1)c1cccc(Cl)c1	.	.	.	.	-0.9%[46 µM]
Cc1cc(C2C(C#N)=C(N)SC(N)=C2C#N)c(C)s1	-20.0%	25.1µM*	20µM*	-1.1%	4.3%
NC(=O)c1ccc([N+](=O)[O-])cc1	.	7.7%	-11.1%	-61.1%	.
CCN(CC)CCCNC(=O)c1ccc(N2CCCCC2)c(NS(=O)(=O)c2ccc(C)cc2)c1	?	14.1µM*	.	-44.5%	.
Cc1cc(-c2csc(NC(=O)c3ccc(=O)[nH]c3)n2)c(C)n1Cc1ccco1	17.2%[9.22 µM]	8.91µM*	.	24.8%[10 µM]	21.5%[46 µM]
O=C(O)CSc1nc2c(c(=O)[nH]1)CCCC2	-12.1%	8.0%	.	19.7%	0.0%
SMILES	HttQ103 aggreg	ALDH1A1 block	HPGD block	HTT ATP protect	Lamin A splicing
Cc1c(Cl)cccc1-n1ncc(C(=O)Nc2ccc(Br)cc2F)c1C1CCNCC1	.	.	.	.	-9.1%[46 µM]
COc1ccc(/C=C2\OC(=S)N(C)C2=O)cc1	-9.4%	20µM*	-8.6%	-16.9%[10 µM]	?
CC(=O)OCC(=O)[C@]12OC(C)(C)O[C@@H]1C[C@H]1[C@H]3CC=C4C[C@@H](O)CC[C@]4(C)[C@H]3CC[C@]12C	.	3.9%[13.5 µM]	-2.0%	4.3%[10 µM]	.
CC(C)(C)c1nnc2sc(SCC(=O)c3ccc(Cl)cc3)nn2c1=O	?	4.47µM*	28.2µM*	-41.8%	?
COc1ccc(C(C(=O)Nc2ccc(C(C)C)cc2)N(Cc2ccco2)C(=O)CC2NC(=O)NC2=O)cc1 (configuration not stated)	-8.0%	25.1µM*	.	-63.3%	.
O=S(=O)(Nc1ccc(Cl)cc1)c1ccc(N2CCOCC2)c(NC(=S)NC2CC2)c1	-20.7%	8.91µM*	.	-3.4%	-2.6%[46 µM]
Clc1ccc(C[n+]2csc3ccccc32)cc1	0.8%	2.82µM*	15.8µM*	.	7.6%
NC(=O)c1ccc(N=Cc2ccc([N+](=O)[O-])s2)cc1	?	20µM*	-5.2%	.	?
O=C(NCCc1cccs1)C1CC(c2c(Cl)cccc2Cl)=NO1 (configuration not stated)	?	-0.7%	14.1µM*	-34.7%	14.2%
Cc1nn(-c2ccccc2)c2c1C(c1ccncc1)C(C#N)=C(N)O2 (configuration not stated)	28.6%	14.1µM*	-13.0%	11.9%[10 µM]	-5.3%
CCn1c(SCC(=O)N2c3ccccc3Sc3ccccc32)nc2c1c(=O)n(C)c(=O)n2C	-11.8%	11.2µM*	-11.7%	0.5%[10 µM]	1.8%
CCN(CCC(=O)Nc1cc([N+](=O)[O-])ccc1OC)Cc1ccccc1	-12.0%	?	-13.3%	.	-3.9%
N#CC(C#N)=Cc1ccc(OC(=O)c2ccccn2)cc1	18.1%	2µM*	-8.9%	-21.2%[10 µM]	-8.5%
Cc1cccc2cc(CN(Cc3ccccc3)C(=O)c3cccc(F)c3)c(Cl)nc12	-23.5%	8.91µM*	-21.9%	-8.5%	14.9%
CC(=O)c1cccc(NC(=S)NC(=O)c2cccc(C)c2)c1	13.0%	?	22.4µM*	.	?
FC(F)OC(Cl)C(F)(F)F (configuration not stated)	-6.0%	.	.	3.2%	.
O=C1C2C(C(=O)N1/N=C/c1cccc([N+](=O)[O-])c1)C1C=CC2C12CC2 (configuration not stated)	23.0%	15.8µM*	15.8µM*	.	4.3%
O=C(CSc1ncn[nH]1)Nc1nnc(-c2ccccc2)s1	7.7%	28.2µM*	-25.5%	-29.6%	?
COc1ccccc1N1C(=O)[C@@H]2[C@H](C1=O)[C@H](C(=O)c1ccc(OC(C)=O)cc1)N1N=CC=C[C@@H]21	-13.9%[9.22 µM]	.	.	0.8%[10 µM]	.
CCC(=O)NC(c1cccs1)c1cc([N+](=O)[O-])c2cccnc2c1O (configuration not stated)	?	5.3%	-12.0%	-89.0%[10 µM]	?
COc1ccccc1N1CC(C(=O)Nc2cccc(C(=O)O)c2)CC1=O (configuration not stated)	4.6%	?	-7.5%	1.9%[0.074 µM]	7.0%
Cc1cc(C)nc(SCc2ccc(F)cc2)n1	?	-1.8%	.	3.16µM*	13.4%[46 µM]
N#Cc1c(-c2cccs2)nc(SCc2ccc(Cl)cc2)[nH]c1=O	-21.2%[9.22 µM]	6.3%	.	-11.4%[10 µM]	.
CCOC(=O)c1c(NC(=O)CSc2nnc(CNc3ccc(Cl)cc3)o2)sc(C)c1C	-13.4%	11.2µM*	-4.1%	24.2%[10 µM]	-11.0%
COc1ccc(CNC(=O)C(C)n2c(=O)cc(C)c3c(C)nn(-c4ccccc4)c32)cc1 (configuration not stated)	.	.	.	.	3.5%[46 µM]
CC(C)NC(=O)c1cnc(N2CCN(c3ccccn3)CC2)c2ccccc12	-19.2%	31.6µM*	?	-8.7%	?
COc1ccc2c(c1)c1ccccc1n2C	12.6µM*	?	?	0.2%[10 µM]	-8.6%
